Results filed as inconclusive are left out. Calls of active or inactive are those of the source. Unless noted, calls follow the shape of the full dose curve.
How the values were obtained:
[1] = Nuclear factor erythroid 2-related factor 2/antioxidant responsive element (Nrf2/ARE) small molecule agonists: qHTS cell viability counter screen in human keratinocytes (AID 1919968; active = well fitted curve in the direction sought with a large enough effect in the repeat runs; an effect the other way counts as inactive or inconclusive; also: nearly all actives have a fitted effect of over 55% in size)
Outline: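 HaCaT ARE reporter line, 1,500 cells/well; 5 h settle, 37 C/5% CO2; cpd in DMSO pinned; 23 h exposure; CellTiter-Fluor, 1 h; fluorescence.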

[2] = Nuclear factor erythroid 2-related factor 2/antioxidant responsive element (Nrf2/ARE) small molecule agonists: luciferase reporter gene qHTS assay in human keratinocytes (AID 1919969); also: nearly all actives have a fitted effect of over 35% in size
[3] = target: Gonadotropin-releasing hormone receptor (Homo sapiens) (UniProt P30968); assay: Human gonadotropin-releasing hormone receptor (GnRHR) small molecule agonists, calcium flux assay in GnRHR-HEK293 cells (AID 1920063); also: nearly all actives have a fitted effect of over 35% in size
Gonadotropin-releasing hormone receptor (Homo sapiens), sequence (P30968 whole entry, looked up): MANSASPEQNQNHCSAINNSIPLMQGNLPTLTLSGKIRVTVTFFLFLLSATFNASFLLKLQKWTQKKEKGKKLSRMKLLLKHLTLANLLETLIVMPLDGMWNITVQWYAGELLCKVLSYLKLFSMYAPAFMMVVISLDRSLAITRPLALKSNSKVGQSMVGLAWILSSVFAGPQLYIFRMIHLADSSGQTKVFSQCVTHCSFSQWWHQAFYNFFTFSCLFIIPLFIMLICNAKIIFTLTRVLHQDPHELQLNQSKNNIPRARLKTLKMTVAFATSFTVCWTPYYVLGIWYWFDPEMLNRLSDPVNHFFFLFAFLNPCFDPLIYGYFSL
Outline: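 GnRHR-HEK293, 1500 cells/well, 18 h 37 C/5% CO2; Ca dye 1 h 37 C; cpd pinned (DMSO), agonist mode; kinetic FL 480/540, 3 min, 1 s reads; 15 conc, n=3.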

[4] = target: KiSS-1 receptor (Homo sapiens) (UniProt Q969F8); assay: Human kisspeptin (KISS1R) small molecule agonists, calcium flux assay in KISS1R-HEK293 cells (AID 1920064; active = well fitted curve in the direction sought with a large enough effect in the repeat runs; an effect the other way counts as inactive or inconclusive)
KiSS-1 receptor (Homo sapiens), sequence (Q969F8 whole entry, looked up): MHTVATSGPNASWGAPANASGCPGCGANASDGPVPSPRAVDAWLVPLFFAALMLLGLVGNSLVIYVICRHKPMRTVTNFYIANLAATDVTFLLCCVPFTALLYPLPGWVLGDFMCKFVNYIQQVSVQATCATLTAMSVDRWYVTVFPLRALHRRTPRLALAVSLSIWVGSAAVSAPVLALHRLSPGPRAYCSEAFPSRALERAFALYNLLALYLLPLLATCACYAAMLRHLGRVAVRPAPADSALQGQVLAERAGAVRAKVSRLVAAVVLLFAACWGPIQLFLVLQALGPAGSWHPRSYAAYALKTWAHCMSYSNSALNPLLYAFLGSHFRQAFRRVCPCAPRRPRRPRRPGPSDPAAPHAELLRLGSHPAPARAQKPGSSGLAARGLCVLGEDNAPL
Outline: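 Stable human KISS1R HEK293 line; 18 h plating, 37 C/5% CO2; calcium dye 1 h 37 C; compound pin transfer; kinetic fluorescence Ex/Em 480/540, 3 min.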

[5] = G protein-coupled receptor (GPCR) small molecule agonists, calcium flux assay: HEK293 wild type cell line counter screen (AID 1920065)
Outline: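 Kinetic fluorescence at Ex/Em 480/540, recorded every second over 3 min, served as the read-out after compound addition. Each compound was tested at 15 concentrations in triplicate on cells pre-loaded with calcium dye for 1 h.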

[6] = p53 small molecule agonists, cell-based qHTS assay with human liver microsomes (AID 1963577)
Outline: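 p53RE-bla cells, 4,000/well, compound added after 5 h, with human liver microsomes 0.5 mg/mL and NADPH 0.5 mg/mL final; 16 h at 37 C, then LiveBLAzer 2 h RT, fluorescence.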

[7] = p53 small molecule agonists, cell-based qHTS assay with rat liver microsomes (AID 1963578)
Outline: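 p53RE-bla cells, 4,000/well, pre-incubated 5 h, then given compounds plus rat liver microsomes (0.5 mg/mL final) and NADPH (0.5 mg/mL final). Incubation 16 h at 37 C; beta-lactamase reporter read by LiveBLAzer fluorescence after 2 h at room temperature.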

[8] = p53 small molecule agonists, cell-based qHTS assay with human liver microsomes: qHTS cell viability counter screen (AID 1963579); also: nearly all actives have a fitted effect of over 45% in size
Outline: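 p53RE-bla cells, 4,000/well, dosed 5 hours after plating, with human liver microsomes (0.5 mg/mL final) plus NADPH (0.5 mg/mL final), 16 hours at 37 C. Viability read as CellTiter-Glo luminescence after 30 min at room temperature.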

[9] = p53 small molecule agonists, cell-based qHTS assay with rat liver microsomes: qHTS cell viability counter screen (AID 1963580); also: nearly all actives have a fitted effect of over 45% in size
Outline: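 Intracellular ATP, by CellTiter-Glo luminescence, defines viability. HCT-116 p53RE-bla cells, 4,000 per well, were compound-treated in the presence of rat liver microsomes and NADPH for 16 h at 37 C.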

[10] = p53 small molecule agonists, cell-based qHTS assay (AID 1963582; active = well fitted activation curve with a large enough effect in the signal ratio in the repeat runs, not every such curve was filed as active; the % refers to the signal ratio)
Outline: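 Reporter line: p53RE-bla. Pre-incubation 5 h, 37 C, 5% CO2; compound (DMSO, pin tool) 16 h, 37 C; B/G FRET substrate 2 h RT; fluorescence intensity read.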

[11] = target: 5-hydroxytryptamine receptor 2A (Homo sapiens) (UniProt P28223); assay: 5-hydroxytryptamine receptor 2A (HTR2A) small molecule agonists, cell-based qHTS assay (AID 1963587); also: nearly all actives have a fitted effect of over 30% in size
5-hydroxytryptamine receptor 2A (Homo sapiens), sequence (P28223 whole entry, looked up): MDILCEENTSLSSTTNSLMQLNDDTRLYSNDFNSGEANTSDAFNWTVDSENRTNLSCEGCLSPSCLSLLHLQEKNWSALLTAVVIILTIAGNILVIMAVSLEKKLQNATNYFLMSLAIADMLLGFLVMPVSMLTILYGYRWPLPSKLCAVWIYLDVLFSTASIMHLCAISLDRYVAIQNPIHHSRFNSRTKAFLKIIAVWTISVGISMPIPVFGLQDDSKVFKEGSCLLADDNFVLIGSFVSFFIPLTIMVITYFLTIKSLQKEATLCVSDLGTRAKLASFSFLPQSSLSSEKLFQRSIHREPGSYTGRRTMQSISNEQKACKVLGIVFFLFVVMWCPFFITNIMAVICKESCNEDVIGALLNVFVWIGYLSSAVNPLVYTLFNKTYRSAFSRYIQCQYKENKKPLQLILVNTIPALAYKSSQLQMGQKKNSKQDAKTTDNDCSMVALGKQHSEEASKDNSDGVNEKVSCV
Outline: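 Kinetic calcium-flux fluorescence (2 min, 1 sec intervals) after compound addition in agonist mode. HTR2A-CHO cells were cultured 18 h, then dye-loaded 1 h at 37 C.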

[12] = target: Muscarinic acetylcholine receptor M1 (Homo sapiens) (UniProt P11229); assay: Cholinergic receptor muscarinic 1 (CHRM1) small molecule antagonists, cell-based qHTS assay (AID 1963588); also: nearly all actives have a fitted effect of over 40% in size
Muscarinic acetylcholine receptor M1 (Homo sapiens), sequence (P11229 whole entry, looked up): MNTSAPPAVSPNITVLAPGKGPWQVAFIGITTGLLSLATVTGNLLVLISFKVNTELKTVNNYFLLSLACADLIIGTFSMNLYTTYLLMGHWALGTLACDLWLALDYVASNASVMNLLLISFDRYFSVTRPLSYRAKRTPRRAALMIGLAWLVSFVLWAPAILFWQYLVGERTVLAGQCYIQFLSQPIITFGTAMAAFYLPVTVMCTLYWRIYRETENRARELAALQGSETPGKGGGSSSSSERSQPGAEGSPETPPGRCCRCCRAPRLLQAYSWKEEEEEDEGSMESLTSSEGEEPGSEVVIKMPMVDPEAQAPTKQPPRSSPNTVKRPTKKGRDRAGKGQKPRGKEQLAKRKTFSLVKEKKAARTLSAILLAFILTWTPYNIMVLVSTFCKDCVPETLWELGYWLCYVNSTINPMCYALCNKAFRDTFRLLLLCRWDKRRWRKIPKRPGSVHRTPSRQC
Outline: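 CHRM1-CHO calcium-flux assay, antagonist mode. Cells were seeded 18 h, dye-loaded 1 h at 37 C and given compound for 5 min at RT, then acetylcholine was added at 50nM. FDSS fluorescence was read 3 min; 15 concentrations, three runs.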

[13] = target: Muscarinic acetylcholine receptor M1 (Homo sapiens) (UniProt P11229); assay: Cholinergic receptor muscarinic 1 (CHRM1) small molecule agonists, cell-based qHTS assay (AID 1963589); also: nearly all actives have a fitted effect of over 35% in size
Outline: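 Human M1 in stable CHO line; 18 h plating, 1 h dye load 37 C; cpd added (agonist mode); Ca2+ fluorescence kinetic read, 1 s intervals; 15 conc, 3 runs.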

[14] = cAMP Responsive Elements (CRE) small molecule agonists, cell-based qHTS assay (AID 1963590)
Outline: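 HEK 293T CRE-bla, 2,000 cells/well, 18 h preincubation 37 C/5% CO2; cpds (DMSO) pinned, 3 h; LiveBLAzer B/G FRET substrate, 2 h RT.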

[15] = cAMP Responsive Elements (CRE) small molecule antagonists, cell-based qHTS assay (AID 1963591; active = well fitted inhibition curve with a large enough effect in the signal ratio in the repeat runs, not every such curve was filed as active; the % refers to the signal ratio)
Outline: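 Beta-lactamase reporter read by FRET substrate (LiveBLAzer B/G) after 2 h at room temperature. CRE-bla HEK293T cells had received compound plus 0.25 uM (final) NKH477 for 3 h at 37 °C.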

[16] = target: Beta-2 adrenergic receptor (Homo sapiens) (UniProt P07550); assay: Adrenergic beta2 receptor (ADRB2) small molecule antagonists, cell-based qHTS assay (AID 1963592); also: series mostly up to about 92 µM; nearly all actives have a fitted effect of over 50% in size
Beta-2 adrenergic receptor (Homo sapiens), sequence (P07550 whole entry, looked up): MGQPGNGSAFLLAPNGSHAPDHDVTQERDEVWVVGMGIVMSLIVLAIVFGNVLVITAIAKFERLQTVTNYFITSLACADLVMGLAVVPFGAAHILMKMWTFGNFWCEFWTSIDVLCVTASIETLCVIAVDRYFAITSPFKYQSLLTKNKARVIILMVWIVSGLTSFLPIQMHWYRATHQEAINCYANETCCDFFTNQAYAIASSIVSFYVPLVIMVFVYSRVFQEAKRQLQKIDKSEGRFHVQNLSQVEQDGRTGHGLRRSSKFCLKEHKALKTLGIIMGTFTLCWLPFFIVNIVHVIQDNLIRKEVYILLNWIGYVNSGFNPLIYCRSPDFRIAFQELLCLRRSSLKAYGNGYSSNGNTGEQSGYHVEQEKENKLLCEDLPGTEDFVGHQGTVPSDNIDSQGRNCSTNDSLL
Outline: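 Cells (CHO, stable ADRB2 overexpression) incubated 18-20hr at 37C; compounds added from DMSO; agonist mix (1nM isoproterenol, 100uM IBMX, 25uM Ro-20-1724) added; 0.5hr RT; d2-cAMP and anti-cAMP-cryptate added; 1hr RT; 665/615 nm read.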

[17] = target: Beta-2 adrenergic receptor (Homo sapiens) (UniProt P07550); assay: Adrenergic beta2 receptor (ADRB2) small molecule agonists, cell-based qHTS assay (AID 1963593);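 also: CHO cells stably overexpressing human ADRB2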
Outline: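 CHO cells stably over-expressing ADRB2 were plated overnight at 37C, then dosed with compounds plus a stimulation mix containing 100uM IBMX and 25uM Ro-20-1724 for 0.5hr at room temperature. cAMP was measured by HTRF competition, 1hr.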

[18] = target: D(2) dopamine receptor (Homo sapiens) (UniProt P14416); assay: Dopamine D2 receptor (DRD2) small molecule agonists, cell-based qHTS assay (AID 1963594); also: nearly all actives have a fitted effect of over 35% in size
D(2) dopamine receptor (Homo sapiens), sequence (P14416 whole entry, looked up): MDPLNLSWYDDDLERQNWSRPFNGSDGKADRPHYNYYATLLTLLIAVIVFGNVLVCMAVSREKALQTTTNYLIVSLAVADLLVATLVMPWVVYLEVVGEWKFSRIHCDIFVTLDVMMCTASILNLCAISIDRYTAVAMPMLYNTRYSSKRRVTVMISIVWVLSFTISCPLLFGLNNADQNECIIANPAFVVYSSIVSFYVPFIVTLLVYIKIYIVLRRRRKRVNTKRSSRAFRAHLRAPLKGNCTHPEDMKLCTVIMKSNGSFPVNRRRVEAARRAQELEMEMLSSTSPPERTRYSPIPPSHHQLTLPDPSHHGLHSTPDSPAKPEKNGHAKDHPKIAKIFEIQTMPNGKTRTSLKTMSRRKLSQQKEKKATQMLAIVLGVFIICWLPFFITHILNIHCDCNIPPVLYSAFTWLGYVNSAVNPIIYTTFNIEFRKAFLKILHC
Outline: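 cAMP accumulation in DRD2-HEK293 cells measured by HTRF after 1 h detection; compounds added 10 min before NKH477 (200nM […]) forskolin-analogue stimulation, 30 min at room temperature, with Ro20-1724 present at 0.1 mM final.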

[19] = target: D(2) dopamine receptor (Homo sapiens) (UniProt P14416); assay: Dopamine D2 receptor (DRD2) small molecule antagonists, cell-based qHTS assay (AID 1963595; active = well fitted inhibition curve with a large enough effect in the signal ratio in the repeat runs, with a control signal flat; the % refers to the signal ratio)
Outline: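 Cells were plated and grown for 24 h at 37 °C. Ro20-1724 (0.1 mM final) went in first, then compound for 10 min. NKH477 (200 nM) with quinpirole (12 nM) followed for 30 min at RT, then HTRF detection reagents for 1 h.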

[20] = p53 small molecule agonists, cell-based qHTS assay: qHTS cell viability counter screen (AID 1963581); also: nearly all actives have a fitted effect of over 45% in size
Outline: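 HCT-116 p53RE-bla cells, 4,000/well, plated 5 h before compound pin transfer; 16 h at 37 C; bla substrate 2 h RT; then CellTiter-Glo, 30 min RT, luminescence.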

Measured: Potency

NNS(=O)(=O)c1ccc(Oc2ccc(S(=O)(=O)NN)cc2)cc1
not listed: [20]
inactive: all other assays above

CC1CNCC(C)O1 (configuration not stated)
not listed: [10] | [14] | [19]
inactive: all other assays above

CCC(C)=O
not listed: [10] | [16]
inactive: all other assays above

O=C1NC2NC(=O)NC2N1 (configuration not stated)
not listed: [10] | [11] | [17] | [19]
inactive: all other assays above

O=C(O)c1cccc(C[C@@H]2COc3ccc(OCc4nc5cc(F)ccc5s4)cc3[C@@H]2O)c1
not listed: [10] | [11] | [16]
inactive: all other assays above

CCCC1O[C@@H]2C[C@H]3[C@@H]4CCC5=CC(=O)C=C[C@]5(C)[C@H]4[C@@H](O)C[C@]3(C)[C@]2(C(=O)CO)O1 (some centres not stated)
not listed: [10] | [11] | [12] | [13] | [14] | [15] | [18]
inactive: all other assays above

CC(=O)/C=C/C1C(C)=CCC(C)C1(C)C (configuration not stated)
not listed: [20]
inactive: all other assays above

FC(F)(F)c1ccccc1Cl
not listed: [10] | [18]
inactive: all other assays above
